Active and inactive are the calls of the source. The calls were made as follows: active = hit-call score of the fitted dose curve at least 0.9, where 1 is the maximum; inactive = score below 0.9.
What follows are compounds tested on Glutathione S-transferase M3 (GSTM3), GSTM3 (gene 2947) (assay: LTEA_HepaRG_GSTM3: Life Technologies and Expression Analysis (LTEA) Assay for Glutathione S-transferase M3 (GSTM3) using HepaRG (AID 2283501)). Settings: mRNA level, 48 h; actives raise or lower the signal.
Procedure: LTEA_HepaRG is a cell based, multiplexed-readout assay that uses HepaRG, a human liver cell line, with measurements taken at 48 hours after chemical dosing on a 96-well plate.LTEA_HepaRG_GSTM3 is one of 102 assay component(s) measured in the LTEA HepaRG cell culture assay. It is a marker of Oxidative Stress.Data from the assay component LTEA_HepaRG_GSTM3 was analyzed into 1 endpoint. This assay endpoint, LTEA_HepaRG_GSTM3, was analyzed with bidirectional fitting relative to DMSO as the negative control and baseline of activity. Using a type of inducible reporter, measures of mRNA induction for gain or loss-of-signal activity can be used to understand regulation of transcription factor activity. To generalize the intended target to other relatable targets, this assay endpoint is annotated to the transferase intended target family, where the subfamily is alkyl and aryl transferase.
A total of 1060 chemcials from the ToxCast library were tested in eight-point concentration-response experiments. Cell culture and cytotoxicity assays were conducted at Thermo Fisher Scientific's Custom Services facility (Madison, WI). A single lot of human HepaRG cells (Thermo Fisher Scientific, Frederick, MD) was used for the cell culture experiments. 96-well format collagen type I coated plates of human HepaRG cells were prepared using established methods. Briefly, cryopreserved HepaRG cells were thawed, plated at a density of approximately 100,000 cells/well in HepaRG Thaw, Plate, and General Purpose media (HPRG770, Thermo Fisher Scientific), and incubated for 48 hours. 0.5% DMSO was selected as vehicle control to balance the requisite need of DMSO in HepaRG cultures to maintain differentiation (for example, baseline metabolism, proportions of hepatocytes vs. cholangiocytes), while enabling further hepatic receptor pathway activation (for example, PXR and CAR) in response to chemical exposure. 48 hours after plating, the culture medium was replaced with HepaRG Serum-Free Incudtion Media. Cells were exposed to each test chemical in duplicate and maintained in CO2 incubators for another 48 hours. Chemical plates were thawed to room temperature and 200x concentrations of treatment groups were prepared. 8-point conentration-reponse curves were made with the highest exposure at 100 uM, followed by half-log dilutions, all in 0.5% DMSO. Each test plate contained variouse controls, induction positive controls (1mM phenobarbital), cytotoxicity positive controls ([…] aflatoxin B1), vehicle controls (0.5% DMSO), and total lysis controls (0.5% DMSO). Cell morphology images were taken using an Essen IncuCyte FLR automated microscope, with six 96-well plates imaged in about 24 minutes. Images were captured and exported and JPEG files. Spent culture media was transfered to black-well plates for the LDH assay, and remaining media was sorted at -80 C for later use. Cells were treated with RLT buffer and frozen until shipped for gene expression analysis. Total RNA was isolated from the cell suspension in 75 uL of Buffer RLT (Qiagen, Germantown, MD 20874) by Quintiles/Expression Analysis (Durham, NC) using a custom isolation procedure. Total RNA from each plate well was transferred to a preamplification plate. Fluidigm's 96.96 Dynamic ArrayTM (Fluidigm, Amsterdam, the Netherlands) technology was used for gene expression analyses by quantitative reverse transcription polymerase chain reaction (qRT-PCR, performed by Quintiles/Expression Analysis, Durham, NC)89. Standard TaqManTM Assays (Applied Biosystems/ThermoFisher Scientific, Foster City, CA) were used to assess the expression of 93 genes selected based on their selectivity and sensitivity to important hepatic receptors known to be modulated by environmental chemicals; importance in human hepatocyte functionality; and hepatotoxicity. […]

Compound	outcome	AC50
Clc1nc(Cl)nc(Nc2ccccc2Cl)n1	inactive	–
O=c1n(Cl)c(=O)n(Cl)c(=O)n1Cl	inactive	–
CS(=O)(=O)c1ccc(C(=O)C2C(=O)CCCC2=O)c([N+](=O)[O-])c1	inactive	–
CCOP(=O)(OCC)Oc1nc(Cl)c(Cl)cc1Cl	inactive	–
OC(c1ccc(Cl)cc1)(c1ccc(Cl)cc1)C(Cl)(Cl)Cl	–	81.2 µM (active)
COC(=O)N(C(=O)N1CO[C@@]2(C(=O)OC)Cc3cc(Cl)ccc3C2=N1)c1ccc(OC(F)(F)F)cc1	inactive	–
CCOc1nc(C(Cl)(Cl)Cl)ns1	–	22.9 µM (active)
CC1(C)C(C(=O)OC(C#N)c2cccc(Oc3ccccc3)c2)C1(C)C (stereo not given)	inactive	–
CC1(C)CCC(=Cc2ccc(Cl)cc2)C1(O)Cn1cncn1 (stereo not given)	inactive	–
N#Cc1c[nH]cc1-c1cccc2c1OC(F)(F)O2	–	50 µM (active)
CSC(=O)c1c(C(F)F)nc(C(F)(F)F)c(C(=O)SC)c1CC(C)C	inactive	–
COC(=O)NC(=S)Nc1ccccc1NC(=S)NC(=O)OC	inactive	–
CC(C)=CC1C(C(=O)OCc2coc(Cc3ccccc3)c2)C1(C)C (stereo not given)	inactive	–
Cn1c(-c2ccccc2)cc(-c2ccccc2)[n+]1C	–	85.7 µM (active)
COC(=O)c1c(C(F)F)nc(C(F)(F)F)c(C2=NCCS2)c1CC(C)C	inactive	–
COc1ccc(-c2ccccc2)cc1NNC(=O)OC(C)C	inactive	–
O=P(O)(O)CCCl	inactive	–
CCOc1cc(C(C)(C)C)ccc1C1COC(c2c(F)cccc2F)=N1 (stereo not given)	inactive	–
CC1(C)C(C=C(Cl)Cl)C1C(=O)OC(C#N)c1cccc(Oc2ccccc2)c1 (stereo not given)	inactive	–
Nc1c(Cl)c(F)nc(OCC(=O)O)c1Cl	inactive	–

Compound	outcome	AC50
CCOP(=S)(OCC)Oc1nc(Cl)n(C(C)C)n1	inactive	–
CCNP(=S)(OC)O/C(C)=C/C(=O)OC(C)C (stereo not given)	inactive	–
CC(C)Nc1nc(Cl)nc(NC(C)C)n1	inactive	–
Cc1cc(C)nc(Nc2ccccc2)n1	inactive	–
CC(C)(C)C(=O)C(Oc1ccc(Cl)cc1)n1cncn1 (stereo not given)	inactive	–
Clc1cccc(C(Cl)(Cl)Cl)n1	inactive	–
CCCC(=NOCC)C1=C(O)CC(CC(C)SCC)CC1=O (stereo not given)	inactive	–
CC(C)Oc1cccc(NC(=O)c2ccccc2C(F)(F)F)c1	inactive	–
CCCN(CC)CC1COC2(CCC(C(C)(C)C)CC2)O1 (stereo not given)	inactive	–
CNC(=O)N(C)c1nnc(C(C)(C)C)s1	inactive	–
CCOc1nc(F)cc2nc(S(=O)(=O)Nc3c(Cl)cccc3Cl)nn12	inactive	–
O=C(O)c1c(Cl)ccc2cc(Cl)cnc12	inactive	–
N#CN=C1SCCN1Cc1ccc(Cl)nc1	inactive	–
Cc1nc(N(C)C)nc(OC(=O)N(C)C)c1C	inactive	–
Cc1ccc(N=CN(C)C=Nc2ccc(C)cc2C)c(C)c1	inactive	–
COC(=O)NS(=O)(=O)c1ccc(N)cc1	inactive	–
CC(C)N1C(=O)c2ccccc2NS1(=O)=O	inactive	–
CCCCOCN(C(=O)CCl)c1c(CC)cccc1CC	inactive	–
CCNC(=O)NC(=O)C(C#N)=NOC	inactive	–
CN/C(=N\[N+](=O)[O-])NCc1cnc(Cl)s1	inactive	–
